Assay outcomes (PubChem BioAssay)
PAFAH1B2 FP inh: inhibitors of human PAFAH1B2 | AID 492953 | recombinant PAFAH1B2, FP-rhodamine activity probe, fluorescence polarization | inhibition, % at 3.39 µM | P68402 | 340,000 compounds, 1.2% hits;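 active = inhibition above the mean of all tested compounds plus 3 SD, cut at about 24% in these data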;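 also: 0% = enzyme with DMSO and 100% = wells lacking PAFAH1B2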
Fam108B counter: blocks mouse Fam108B hydrolase in RBBP9 counter-screen; inhibition, % at 9.51 µM; 300,000 compounds, 0.33% hits; AID 1947; recombinant Fam108B, FP-Rh probe fluorescence polarization;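 active = inhibition above the screen mean inhibition plus 3 SD, computed separately per campaign, cut at about 18% in these data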;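 also: inhibitors lower polarization as less probe binds the enzyme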
PAFAH1B3 inh: PAFAH1B3 (human) inhibition | 340,000 compounds, 0.28% hits | inhibition, % at 3.39 µM | recombinant PAFAH1B3, FP-rhodamine probe, fluorescence polarization;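 active = inhibition above the screen-wide average of all tested compounds plus 3 SD, cut at about 25% in these data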;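 also: 0% = enzyme with DMSO only and 100% = wells lacking PAFAH1B3 protein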
PME-1 primary: blocks human protein phosphatase methylesterase 1. Q9Y570. recombinant PME-1, FP-Rh probe fluorescence polarization. inhibition, % at 5.9 µM. 320,000 compounds, 0.53% hits;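 active = inhibition above the campaign mean of all compounds plus 3 SD, cut at about 26% in these data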;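 also: competitive labeling of PME-1 active site by serine hydrolase directed probe; 0% = PME-1 with DMSO and 100% = wells lacking PME-1 enzyme; inhibitors block probe labeling so polarization falls and inhibition rises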
PAFAH2 inh: PAFAH2 (human) inhibition. 340,000 compounds, 0.99% hits. Q99487. recombinant PAFAH2, FP-rhodamine activity probe, fluorescence polarization. inhibition, % at 3.39 µM;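 active = inhibition above the mean over all tested compounds plus 3 SD, cut at about 30% in these data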;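 also: inhibitors block probe labeling of enzyme so polarization drops; 0% = enzyme with DMSO and 100% = wells lacking PAFAH2 protein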
pPAFAH FP inh: pPAFAH (human) enzyme inhibition; 330,000 compounds, 1.5% hits; recombinant pPAFAH, FP-rhodamine probe fluorescence polarization; Q13093; inhibition, % at 3.39 µM;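 active = inhibition above the mean inhibition across the screen plus 3 SD, cut at about 25% in these data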;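 also: inhibitors block binding of the rhodamine activity-based probe so polarization drops; 0% = enzyme with DMSO and 100% = wells lacking pPAFAH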
Target sequence (Q13093 whole entry, looked up): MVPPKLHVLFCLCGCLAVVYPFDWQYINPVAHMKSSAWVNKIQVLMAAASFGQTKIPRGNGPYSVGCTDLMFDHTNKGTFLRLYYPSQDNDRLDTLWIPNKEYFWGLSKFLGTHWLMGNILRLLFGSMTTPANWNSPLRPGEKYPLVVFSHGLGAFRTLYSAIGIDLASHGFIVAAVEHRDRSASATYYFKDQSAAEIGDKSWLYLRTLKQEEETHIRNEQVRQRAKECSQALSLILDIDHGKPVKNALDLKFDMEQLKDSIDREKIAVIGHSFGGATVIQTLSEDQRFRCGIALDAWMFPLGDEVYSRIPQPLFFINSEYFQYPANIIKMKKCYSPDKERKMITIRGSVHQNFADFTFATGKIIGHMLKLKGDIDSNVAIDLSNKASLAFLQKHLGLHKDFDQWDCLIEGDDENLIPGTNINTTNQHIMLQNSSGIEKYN
* hit, by the source's call; . = not tested or not shown. A selection: hits, their analogues and other compounds. The true share with any hit is near 2.9%.

SMILES | PAFAH1B2 FP inh | Fam108B counter | PAFAH1B3 inh | PME-1 primary | PAFAH2 inh | pPAFAH FP inh
COc1ccc(C(=O)NCC2(c3ccccc3)CCOCC2)cc1[N+](=O)[O-] | -4 | 0 | 6 | 3 | -2 | -2
CCCc1c(O)nc(SCc2ccccc2)[nH]c1=O | 13 | 1 | 0 | 3 | -10 | 1
O=S(=O)(NCCCc1ccccc1)c1ccc(F)c(F)c1 | 36* | 1 | -3 | 4 | 15 | 29*
COc1ccc(NS(=O)(=O)c2ccc(NC(=S)NC(=O)C(C)C)cc2)cc1 | 0 | -5 | -4 | 14 | -8 | 17
S=c1[nH]nc(-c2ccccc2)n1/N=C/C=C/c1ccco1 | 1 | 7 | 15 | 9 | 11 | 31*
O=C(OCCOc1cccc(Cl)c1)c1cc(S(=O)(=O)N2CCOCC2)ccc1F | 2 | -1 | 10 | -1 | 5 | 31*
O=C(c1ccccc1)N1CCCCC(Sc2nnnn2-c2ccccc2)C1=O (stereo not drawn) | 5 | -3 | 6 | 2 | 4 | 1
COc1cccc(C(=O)/C=C/Nc2ccc(S(=O)(=O)Nc3ccc(C(C)=O)cc3)cc2)c1 | 2 | 0 | 4 | -2 | -5 | -13
CCN(CC)c1ccc(/C=C2\CCC(/C=N/NC(=O)c3ccc(=O)n(C)c3)=C2N2CCOCC2)cc1 | 3 | 3 | 5 | 6 | -1 | 29*
O=C(/C=C/c1ccc(F)cc1)NC(=S)NNC(=O)[C@H]1C[C@@H]1c1ccccc1 | 59* | 0 | 4 | -1 | 0 | 6
COc1cccc(NC(=O)CN(C)C(=O)c2cccc(NS(=O)(=O)c3ccccc3)c2)c1 | 7 | . | 10 | 2 | 2 | 20
Cc1cccc(CSCCNC(=O)CN(c2cc(C)cc(C)c2)S(C)(=O)=O)c1 | -2 | -1 | 1 | -4 | -5 | 6
COc1ccc(OCc2cccc(C(=O)O)c2)cc1 | 25* | -4 | 3 | -6 | 1 | 1
O=C(CCSc1ccc(Cl)cc1)c1ccco1 | 28* | -4 | -1 | 0 | 3 | 4
CCOC(=O)CSc1ccc(S(=O)(=O)N2CCC(C)CC2)cc1[N+](=O)[O-] | 26* | 3 | 10 | -1 | 0 | 4
CC(C)c1ccc(NS(=O)(=O)c2ccc3[nH]cc(C(=O)N4CCC(C(N)=O)CC4)c(=O)c3c2)cc1 | 2 | -2 | 6 | -2 | 1 | 70*
CCC(=O)Nc1nc(C)c(-c2csc(Nc3cccc(O)c3)n2)s1 | 10 | 16 | 12 | 30* | 13 | 32*
COc1ccc(C(=O)N/N=C/c2ccc(OC)c(COc3ccccc3)c2)cc1 | -2 | -1 | -1 | -7 | 1 | 8
O=C(CSc1nc2ccccc2o1)NCC1CCCO1 (stereo not drawn) | 24* | 0 | 21 | 3 | 32* | 2
O=C(N/N=C/c1c[nH]c2ccccc12)c1cc(-c2ccc3ccccc3c2)n[nH]1 | 13 | 11 | 1 | 29* | -28 | -2
CCOC(=O)c1ccccc1NC(=O)C1CSC2(C)CCC(=O)N12 (stereo not drawn) | 2 | -6 | 4 | 3 | 0 | 1
COc1ccc(S(=O)(=O)N(Cc2cc3cc(C)ccc3[nH]c2=O)CC2CCCO2)cc1 (stereo not drawn) | 9 | -3 | 8 | -13 | -5 | 0
O=C(Nc1ccc(S(=O)(=O)Nc2nccs2)cc1)c1cccc(F)c1 | 4 | 2 | -1 | -3 | -2 | 0
O=C(CSCc1ccco1)c1ccc(Cl)s1 | . | 5 | . | -6 | . | 25*
COc1cccc(C2CC(=O)C3=C(C2)Nc2ccccc2N(C(=O)CCC(=O)O)C3c2ccc(F)cc2)c1 (stereo not drawn) | 6 | 0 | 11 | 2 | 0 | 4
Cn1ncc2c(NNC(=O)c3ccc(O)cc3)ncnc21 | -2 | 0 | 4 | -11 | 7 | -4
O=C(c1nnc(Cc2ccc(Cl)cc2)o1)N1CCc2ccccc2C1 | 3 | 2 | -2 | 5 | 4 | 30*
CC1(C)CC(=O)C2=C(C1)N(CCN1CCOCC1)C1=C(C(=O)CC(C)(C)C1)C2c1cccc(F)c1 | 5 | -1 | -1 | 28* | 1 | -2
Cc1cccc(OCC(=O)Nc2nnc(S(=O)(=O)N3CCC(C)CC3)s2)c1 | 27* | -3 | 4 | -5 | 1 | 1
